p53ts 39C kill: kills p53ts cells at the nonpermissive temperature; H1299-p53A138V viability at 39C, ATP luminescence, 24 h; Potency, µM (series often up to 46.1 µM), without a hit: at the top dose activity change, negative = cell killing, most hits filed as cytotoxic; 130,000 tested, 1.5% active; AID 902; also: % is scaled to controls: 0 for no effect and ±100 for the full control effect; nearly all actives have a fitted effect of over 55% in size
p53ts 32C kill: cytotoxicity in p53ts cells at permissive temperature; H1299-p53A138V at 32C, ATP luminescence viability, 24 h; Potency, µM (doses to about 46.1 µM), without a hit: at the top dose activity change, negative = cytotoxicity, usual class: cytotoxic; 130,000 tested, 0.93% active;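 also: 0% = DMSO and -100% = full killing by reference compound; nearly all actives have a fitted effect of over 55% in size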
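H1299-p53 A138V cells (temperature-sensitive p53) exposed 24 h to up to 46 uM compound at 32C, where p53 is wild-type in conformation. Viability read as ATP luminescence and normalised to DMSO and 100 uM tamoxifen. AC50 fitted with the Hill equation.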
Tau filament bind: binds recombinant human tau filaments; P10636; recombinant tau filaments, thioflavin S fluorescence, 15 h; filaments grown with octadecylsulfate alongside compound; Potency, µM (titrated, usually from 57.1 µM), for inactives: at the highest dose activity change, negative = inhibition; 71,000 tested, 2% active; AID 596;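 also: % is scaled to controls: 0 for no effect and ±100 for the full control effect; actives lower thioflavin S fluorescence by blocking filaments or displacing dye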
Target sequence (P10636 whole entry, looked up): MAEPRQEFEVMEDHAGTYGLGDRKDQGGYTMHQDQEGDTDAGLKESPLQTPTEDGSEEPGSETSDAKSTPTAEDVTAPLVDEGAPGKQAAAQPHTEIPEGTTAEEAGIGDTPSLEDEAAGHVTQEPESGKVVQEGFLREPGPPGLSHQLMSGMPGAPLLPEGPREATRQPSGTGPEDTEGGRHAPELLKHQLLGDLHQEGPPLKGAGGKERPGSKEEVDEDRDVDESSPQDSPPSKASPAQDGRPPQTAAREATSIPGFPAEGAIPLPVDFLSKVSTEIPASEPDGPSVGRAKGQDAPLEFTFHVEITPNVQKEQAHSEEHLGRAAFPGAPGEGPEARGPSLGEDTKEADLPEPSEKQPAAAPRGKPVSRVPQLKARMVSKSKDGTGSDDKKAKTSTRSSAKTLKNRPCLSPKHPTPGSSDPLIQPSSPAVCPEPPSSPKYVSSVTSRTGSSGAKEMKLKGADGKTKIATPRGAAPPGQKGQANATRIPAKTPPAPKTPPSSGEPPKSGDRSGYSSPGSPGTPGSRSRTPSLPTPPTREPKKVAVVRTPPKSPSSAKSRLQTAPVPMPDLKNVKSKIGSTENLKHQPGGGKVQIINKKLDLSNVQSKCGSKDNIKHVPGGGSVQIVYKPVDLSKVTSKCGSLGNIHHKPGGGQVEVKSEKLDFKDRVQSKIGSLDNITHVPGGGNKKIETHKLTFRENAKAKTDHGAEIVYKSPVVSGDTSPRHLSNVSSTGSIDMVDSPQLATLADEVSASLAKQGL
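Thioflavine S fluorescence (ex 450, em 510 nm) reports filaments formed from 1 uM human tau plus 30 uM ODS over 15 h at 37 C (10 mM HEPES pH 7.4, 100 mM NaCl, 5 mM DTT); compounds displacing dye or blocking filaments lower signal.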
Imprint erasure: induces erasure of genomic imprints in mouse ES cells. mouse ES Peg3-LacZ reporter, beta-gal luminescence, 40 h. Potency, µM (top dose mostly 60.7 µM), for inactives: at the highest dose activity change, positive = activation, hits mostly activators. 110,000 tested, 0.02% active
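Gelatin-coated wells received 300 freshly trypsinized female ES cells with a Peg3LacZ-Neo reporter on the maternal allele, then incubated 40 hours at 37C. BetaGlo was added for 5 minutes at room temperature before a single luminescence read.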
Luciferase inh: inhibitors of firefly luciferase | P08659 | purified firefly luciferase, luminescence, 8 min | Potency, µM (titrated, usually from 57.1 µM), for inactives: at the highest dose activity change, negative = inhibition, most hits filed as inhibitors | 72,000 tested, 2.2% active; also: % is scaled to controls: 0 for no effect and ±100 for the full control effect; nearly all actives have a fitted effect of over 40% in size
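Luminescence read-out after 8 min at room temperature; enzyme reaction used luciferin plus 10 uM ATP (linear range) in imidazole buffer pH 7.2 with KCl, MgCl2, Tween 20 and BSA. Each sample was run as a titration.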
Numbers without * were called inactive; i = inactive; ? = inconclusive; / = no result given; [ ] = remark or other dose. Compounds with a hit are over-represented: about 3.4% of the library has one in this group of screens. Calls follow the shape of the dose curve; as a rule, active = well fitted curve in the direction sought with a large enough effect; inconclusive = small, poorly fitted or top-dose-only effect, or another doubt; inactive = no such curve, though single readings can be large; an effect the other way counts as inactive or inconclusive. Potency is read from the fitted curve at half-maximal effect.

SMILES | p53ts 39C kill | p53ts 32C kill | Tau filament bind | Imprint erasure | Luciferase inh
COc1ccc(CNC(=O)c2cc3ccccn3n2)cc1OC | 11% | 4% | / | -8%[10.9 µM] | /
CCOC(=O)c1cccc(NC(=O)Cc2ccc(NC(=O)N3CCCCc4ccccc43)cc2)c1 | -15% | 11% | / | -7%[10.9 µM] | /
COc1cccc(NC(=O)CSc2nnc(-c3cc(C)n(-c4ccccc4)c3C)o2)c1 | 20µM* | -23% | 37% | -61% | -22%
O=C(CCN1C(=O)c2ccccc2C1=O)Nc1ccc(-c2cn3ccsc3n2)cc1 | ? | -15% | 11% | -52% | -14%
Cc1cc(=O)n2[nH]c(-c3ccc(F)cc3)nc2n1 | 10µM* | 13µM* | 0% | -81% | 13µM*
NCCCCCCNS(=O)(=O)c1cccc2ccccc12 | -14% | 5% | 72% | -16% | 1%
Cc1cc(N)c2ccccc2[n+]1CCCCCCCCCCCCCC[n+]1c(C)cc(N)c2ccccc21 | 13µM* | ? | i | -58% | -1%
COc1ccccc1OCCCCn1c(C2CC(=O)N(c3ccccc3Cl)C2)nc2ccccc21 (configuration not stated) | 20µM* | ? | / | -6%[10.9 µM] | /
Cn1nnc2cc(C(=O)Nc3cccnc3)ccc21 | -2% | -16% | -2% | -10% | 1%
O=C(O)c1nnsc1COCc1ccccc1 | 8%[9.22 µM] | -2%[9.22 µM] | 9%[11.4 µM] | -3%[10.9 µM] | 1%[11.4 µM]
CCOC(=O)C1CCN(C(c2ccccc2)c2c(O)cc(C)n(Cc3ccco3)c2=O)CC1 (configuration not stated) | 3% | 3% | / | 9%[10.9 µM] | /
Cc1ccc2oc(-c3ccco3)nc2c1 | -5% | -10% | 3% | -1% | 25µM*
CCOc1cc(NC(=O)c2ccco2)c(OCC)cc1NC(=O)Cc1cccc(OC)c1 | -2% | 0% | 10µM* | -10% | -1%
c1ccc2c(c1)CCCC2NC1=NCCC1 (configuration not stated) | 5% | -2% | 0% | 6% | 1%
O=C(NC1CCCCC1)c1ccc2c(c1)N(Cc1ccccc1F)C(=O)c1ccccc1S2 | 4% | 15% | / | -13%[10.9 µM] | /
CCCCOc1cccc(C(=O)Nc2ccc(N3CCN(CC)CC3)cc2)c1 | -1% | -3% | 20µM* | -53% | -3%
O=C1C(Cl)=C(NC2CCc3ccccc32)C(=O)c2ncccc21 (configuration not stated) | 6.3µM* | 2.5µM* | 25µM* | -86% | /
CCCc1nn2c(C)c(-c3ccccc3)nc2s1 | 10µM* | 6.3µM* | / | -54%[10.9 µM] | /
CS(=O)(=O)c1ncc(Cl)c(C(=O)N(Cc2ccc(Cl)cc2)Cc2ccco2)n1 | 3.2µM* | 28µM* | / | -40%[10.9 µM] | /
O=C(Nc1ccc2nc(-c3cccs3)[nH]c2c1)c1ccco1 | 13µM* | ? | -6% | -24% | 10µM*
CC(=O)OCC(=O)[C@@]1(O)CCC2C3CCC4=CC(=O)CC[C@]4(C)C3C(O)C[C@]21C (some centres not stated) | -6% | -17% | / | 1% | /
Cc1ccc(-n2ncc(C(=O)NCCN3CCC(Cc4ccccc4)CC3)c2C2CCN(C(=O)OC(C)(C)C)CC2)cc1 | 7.9µM* | ? | / | -24%[10.9 µM] | /
Cc1ccc2[nH]c(-c3ccc(F)cc3F)cc(=O)c2c1 | / | / | / | -15%[97.3 µM] | /
COc1cccc(NC(=O)CSc2c3c(nc4ccccc24)CCCC3)c1 | ? | ? | / | 3%[10.9 µM] | /
CCOc1ccc(NC(=O)c2nc(S(=O)(=O)Cc3ccccc3F)ncc2Cl)cc1 | 7.9µM* | 14µM* | / | -40%[10.9 µM] | /
SMILES | p53ts 39C kill | p53ts 32C kill | Tau filament bind | Imprint erasure | Luciferase inh
Cc1ccnc(NC(=O)Nc2ccc(F)cc2)c1 | ? | ? | 59% | -61% | 10µM*
C=CCOc1ccc(CNc2nccs2)cc1OCC | 9% | 14% | / | / | /
O=C(C1COc2cc(S(=O)(=O)Nc3ccc(Cl)cc3)ccc2O1)N1CCCC1 (configuration not stated) | -15% | 3% | / | ? | /
CC(=O)Nc1nc(-c2ccccc2)nc(-c2ccccc2OC(C)=O)n1 | -16% | -24% | 1.3µM* | -5% | -6%
C=CCn1c(-c2cccs2)nc2ccccc21 | -4% | -11% | 3% | -21% | -5%
O=S(=O)(c1ccccc1)c1nc(-c2cccs2)oc1SCc1ccccc1F | 3% | 5% | / | -7%[10.9 µM] | /
Cc1ccc(NC(=O)Nc2nnc(N3CCCC3)s2)cc1 | 1% | 2% | / | -10%[10.9 µM] | /
COc1cccc(C(=O)Cn2c(NCCO)nc3ccccc32)c1 | -1% | 9% | / | / | /
COCCn1c(=O)cnc2cnc(Nc3cccc(OC)c3)nc21 | 12% | 31% | -15% | -27% | 0%[11.4 µM]
O=C(Nc1ccc2nc(SCC(=O)N3CCc4ccccc43)sc2c1)c1ccc(F)cc1 | 13µM* | -18% | / | -21%[10.9 µM] | /
CCN(CCCNC(=O)c1cc2c(=O)n(C)c3ccccc3c2s1)c1ccccc1 | ? | -14% | / | -7%[10.9 µM] | /
O=C(Nc1ccc2nc(-c3cccs3)[nH]c2c1)c1cccs1 | ? | ? | 76% | -7% | 13µM*
COc1cc(NC(=O)c2cc(-c3ccc(Cl)c(Cl)c3)on2)cc(OC)c1OC | 20µM* | -26% | / | -10%[10.9 µM] | /
COc1cccc(-c2cc(C(=O)NC3CCCC3)no2)c1 | ? | ? | 0% | -37% | 16µM*
CCOC(=O)N1CCN(c2nc3ccccc3nc2C(C#N)C(=O)NCCc2ccccc2)CC1 (configuration not stated) | -4% | 4% | 4µM* | -8% | 2%
CCCN(CCC)C(=O)Cn1c(=O)n(-c2ccc(OC)cc2)c(=O)c2ccc(C(=O)NCc3ccc(C)cc3)cc21 | 7% | 16% | / | -14%[10.9 µM] | /
O=C(Nc1nc2c(s1)CCCC2)C1COc2ccccc2O1 (configuration not stated) | ? | ? | 0% | -57% | 10µM*
Cc1cccc(N2CCN(C(=O)Cn3c(-c4cccs4)cc4ccccc43)CC2)c1C | / | -2% | / | / | /
CCOC(=O)C(C(=O)OCC)c1cc(Br)c2noc3c2c1C(=O)c1ccccc1-3 | ? | ? | 2µM* | -32% | -19%
O=C1CN(CC(=O)N2CCCCC2)c2ccccc2O1 | 10% | -3% | 32µM* | -3% | -8%
O=S(=O)(NCCNC/C=C\c1ccc(Br)cc1)c1cccc2cnccc12 | 16µM* | ? | -7% | / | 1%
CCN1C(=O)c2ccccc2Sc2ccc(NC(=O)Nc3cc(C)cc(C)c3)cc21 | -19% | -4% | / | -5%[10.9 µM] | /
CCOc1ccc(S(=O)(=O)Nc2ccc(O)c(Sc3ncn[nH]3)c2)cc1 | 10% | -2% | / | / | /
CC(=O)NCCNc1ccnc(-c2ccccc2C)n1 | 2% | 13% | -7% | 4% | 1%[2.29 µM]
Cc1ccc(-c2noc(-c3nnn(-c4ccc(Br)cc4F)c3C)n2)cc1 | -11% | -9% | / | -5%[10.9 µM] | /

Bioassay records as filed in PubChem BioAssay.
